A selection: hits, their analogues and other compounds. The true share with any hit is near 17%.
TGFb inhibitor: blocks TGF-b signaling. HepG2 CAGA-GFP TGF-b/SMAD3 reporter, GFP fluorescence, 18 h; TGF-beta stimulated, 500 pg/mL final. Potency, µM (highest dose often 46.1 µM), for the others: top-dose activity, negative = inhibition, usual class: inhibitors. 410,000 compounds, 1.2% hits; also: % is scaled to controls: 0 for no effect and ±100 for the full control effect; nearly all actives have a fitted effect of over 65% in size
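First, reporter cells (HEPG2 CAGA-GFP) rested 2 h at 37 degrees C. Next, compounds were pinned in and TGF-beta added to 500 pg/mL final. After 18 h, GFP was imaged per cell and summed per well.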
HepG2 viability: counter-screen for TGF-b inhibitors: cytotoxicity in HepG2 cells. Potency, µM (series often up to 46.1 µM), for inactives: top-dose activity change, negative = cytotoxicity, hits mostly cytotoxic. HepG2 CAGA-GFP viability, ATP luminescence, 18 h. 410,000 compounds, 0.76% hits
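HepG2 CAGA-GFP cells (1000/well, DMEM with 1% FBS) received compound, then TGF-beta at 500 pg/mL final, and were incubated 18 hours at 37 degrees C. Viability was read by CellTiter-Glo luminescence. Media-only wells were set as complete cell-killing and DMSO as no toxicity.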
DT40 TDP1 no CPT: qHTS for Inhibitors of human tyrosyl-DNA phosphodiesterase 1 (TDP1): qHTS in cells in absence of CPT; DT40 Tdp1-/- hTDP1 cells, no CPT, ATP luminescence, 48 h; Potency, µM (highest dose often 46.2 µM), for inactives: top-dose activity change, negative = growth inhibition, usual class: inhibitors; 420,000 compounds, 15% hits; AID 686978, 2013; also: % is scaled to controls: 0 for no effect and ±100 for the full control effect; nearly all actives have a fitted effect of over 55% in size
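DT40 Tdp1-/-;hTDP1 cells, no CPT (DMSO vehicle only), 400 cells/well; compounds pin-transferred; ≥48 hr, 37 °C; CellTiter-Glo 30 min RT dark, luminescence read.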
HT1080NT lethal: kills 2HG-producing HT-1080-NT fibrosarcoma cells. 360,000 compounds, 1.6% hits. HT-1080-NT fibrosarcoma viability, CellTiter-Glo ATP luminescence, 48 h. Potency, µM (series often up to 46.1 µM), inactives show at the top dose activity, negative = less viability, actives largely listed as cytotoxic;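 also: NT is the 2HG producing partner of a matched IDH1 knockdown line; 0% = DMSO-treated cells and -100% = media-only wells without cells; nearly all actives have a fitted effect of over 55% in size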
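Viability of the 2HG-overproducing fibrosarcoma line after 48 hours of compound exposure at 37 degrees C was determined by luminescence with CellTiter-Glo, and concentration-effect curves were then fitted and categorized.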
TDP1 cell CPT: DT40-hTDP1 cell growth loss with CPT. AID 686979. chicken DT40 Tdp1-/-;hTDP1 cells + 20 nM CPT, ATP luminescence, 48 h. Potency, µM (top dose mostly 46.2 µM), without a hit: top-dose activity change, negative = growth inhibition, most hits filed as inhibitors. 420,000 compounds, 12% hits; also: % is scaled to controls: 0 for no effect and ±100 for the full control effect; nearly all actives have a fitted effect of over 55% in size
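Chicken DT40 Tdp1-/- cells complemented with human TDP1, 400 cells/well, exposed to compounds plus 20 nM camptothecin for at least 48 h at 37 C; viability read as ATP content by CellTiter-Glo luminescence.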
HT1080 IDH1KD tx: toxicity to HT-1080 IDH1 knockdown cells (counter line); HT-1080 IDH1 knockdown viability, ATP luminescence, 48 h; Potency, µM (titrated, usually from 46.1 µM), for the others: at the top dose activity, negative = toxicity, most hits filed as cytotoxic; 360,000 compounds, 2% hits;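 also: 0% = DMSO wells and -100% = cell-free medium wells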
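Luminescent ATP read-out (CellTiter-Glo, 10 min at room temperature) after 48 h compound exposure at 37 °C gave viability of IDH1-knockdown HT-1080 cells. Activity was normalised to DMSO and cell-free wells, then fitted as concentration-response curves.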
Starred values were filed as active, the others as inactive; ? = inconclusive; nt = not tested or not shown. Calls follow the shape of the dose curve; as a rule, active = well fitted curve in the direction sought with a large enough effect; inconclusive = small, poorly fitted or top-dose-only effect, or another doubt; inactive = no such curve, though single readings can be large; an effect the other way counts as inactive or inconclusive. Potency is read from the fitted curve at half-maximal effect.

SMILES	TGFb inhibitor	HepG2 viability	DT40 TDP1 no CPT	HT1080NT lethal	TDP1 cell CPT	HT1080 IDH1KD tx
COc1ccccc1C(CC(=O)Nc1ccc(Cl)cc1)c1ccc(OC(C)C)cc1 (stereo not drawn)	3%	-14%	?	-14%	16µM*	-17%
CCN(CC)S(=O)(=O)c1ccc(N2CCOCC2)c(NC(=O)COc2ccc(Cl)cc2)c1	-5%	18%	?	7%	?	-1%
Cc1ccc(Cn2c(=O)n(CC3CCC(C(=O)N4CCOCC4)CC3)c(=O)c3sccc32)cc1 (stereo not drawn)	10%	1%	16µM*	nt	21µM*	nt
Cc1cccc(NC(=O)N2CCN(Cc3ccccc3)CC2)c1	-25%	3%	9%	8%	4%	-1%
CCN1C/C(=C\c2cccc([N+](=O)[O-])c2)C(=O)/C(=C/c2cccc([N+](=O)[O-])c2)C1	?	-51%	0.92µM*	4.1µM*	0.65µM*	2.3µM*
CC(C)(C)C1CCc2onc(C(=O)Nc3ccc4c(c3)OCO4)c2C1 (stereo not drawn)	-3%	10%	?	?	-28%	13µM*
CC(=O)c1c(C)n(CCc2ccc(Cl)cc2)c2ccc(O)cc12	0%	0%	-4%	11%	11%	3%
CC1CC2=C(NC(=S)NC2c2cccc(F)c2)/C(=C/c2cccc(F)c2)C1 (stereo not drawn)	?	-7%	16µM*	-29%	?	?
Cc1ccc(NS(=O)(=O)c2cccc3nsnc23)cc1[N+](=O)[O-]	-1%	-3%	24%	-1%	4%	-1%
CC(=O)c1ccc(OCCCC(=O)NCc2nnc3ccccn23)cc1	12%	15%	1%	10%	10%	2%
COc1ccc(C(C)NC(=O)c2ccncc2)cc1 (stereo not drawn)	-18%	-3%	0%	4%	3%	-1%
Cc1cc(C)cc(N(CCC(=O)Nc2nnc(C)s2)S(=O)(=O)c2ccc(Cl)cc2)c1	0%	7%	23µM*	-18%	?	-22%
Cc1cnc(C(=O)NNC(=O)c2ccc(Br)cc2)cn1	-2%	-6%	5.8µM*	?	3.7µM*	21µM*
O=C(NNC(=O)C1CCC1)c1ccc(Br)cc1	11%	-6%	-1%	28%	10%	14%
COc1ccc(-c2oc3ccccc3c2C#Cc2cncn2C)cc1	-14%	-28%	18µM*	?	16µM*	?
CC(C)CN1CCCC2(CCN(C(=O)c3cnccn3)CC2)C1	nt	nt	0%	nt	1%	nt
CCOC(=O)c1c(NC(=O)COC(=O)c2ccc(Cl)nc2)sc(C)c1C	-17%	0%	-23%	0%	-13%	-1%
C[C@H]1COC(=O)[C@H](CC(=O)OC(C)(C)C)C/C=C\C[C@@H](CC(=O)N[C@@H](CO)Cc2ccccc2)C(=O)N1	-15%	0%	?	-1%	?	8%
CCCCc1nc2ccccc2c(=O)n1NC(=O)c1c(O)c2ccccc2n(C)c1=O	-26%	-15%	3.7µM*	0%	4.1µM*	-7%
COc1ccccc1Nc1ncc2c(n1)CCN(CC(C)C)C2	-5%	2%	?	nt	?	nt
COc1cccc(-c2nc(C(=O)NCC3CCCO3)cc3c2[nH]c2ccccc23)c1 (stereo not drawn)	-9%	-3%	2.3µM*	?	2.6µM*	?
CCCCCN(CCCCC)c1ccc(/C=C/c2ccnc3ccccc23)cc1	-4%	-9%	13µM*	nt	?	nt
O=C(NCc1ccco1)c1cc(-c2ccccc2)c(N2CCOCC2)s1	?	-9%	-11%	-7%	-1%	-10%
Cc1ccccc1OCC(=O)N/N=C/c1ccc([N+](=O)[O-])o1	18µM*	-91%	8.2µM*	-26%	10µM*	?
